For ten compounds, outcome and AC50 results are on record in PubChem BioAssay (EPA / NIEHS).

A short description of test [1]: BSK_4H_Eotaxin3: BioMAP Diversity Plus: 4H Assay for Eotaxin 3 Biomarker Activity (AID 2283000; active = hit-call score of the fitted dose curve at least 0.9, where 1 is the maximum; inactive = score below 0.9;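 also: CCL26 protein level quantified by ELISA in parallel with SRB cytotoxicity check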). To be noted: primary human endothelial cells (HUVEC); actives raise or lower the signal. The essentials:
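HUVEC, 24 h post-dose, ELISA for Eotaxin-3/CCL26. Gain or loss of signal fitted bidirectionally vs DMSO baseline.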

Read-out in test [2]: Intercellular Adhesion Molecule 1 (ICAM1), ICAM1 (gene 3383)
As to the kind of experiment: BSK_3C_ICAM1: BioMAP Diversity Plus: 3C Assay for Intercellular Adhesion Molecule 1 (ICAM1) Biomarker Activity (AID 2283003; active = hit-call score of the fitted dose curve at least 0.9, where 1 is the maximum; inactive = score below 0.9). As to conditions: primary human endothelial cells (HUVEC); actives raise or lower the signal. The essentials:
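Chemicals are dosed onto primary human umbilical vein endothelium (3C system). After 24 h, ICAM-1 is measured by ELISA, and responses are fitted bidirectionally relative to DMSO.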

A short description of test [3]: BSK_3C_Proliferation: Cell Proliferation Assessment in the BioMAP Diversity Plus: 3C Assay (AID 2283006; active = hit-call score of the fitted dose curve at least 0.9, where 1 is the maximum; inactive = score below 0.9). As to conditions: primary human endothelial cells (HUVEC). The essentials: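 Cells (human umbilical vein endothelial, sub-confluent) receive test chemical; after 48 h they are fixed in 10% trichloroacetic acid, stained with 0.1% SRB and read at 560 nm. Activity is referenced to DMSO, fitting increases and decreases.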

The target in test [4] is Nuclear receptor subfamily 1 group I member 2 (Homo sapiens) (UniProt O75469). In words: ATG_PXR_TRANS: Attagene TRANS-FACTORIAL HepG2 Assay for human Pregnane X Receptor (PXR) (AID 2283008). The essentials: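 HepG2 transfected (FuGene 6) with GAL4-UAS reporter units + PXR-Gal4 chimera; dosed 24 h. Total RNA → oligo(dT) RT → PCR → 6-FAM primer extension → HpaI cut → CE. Gain-of-signal vs DMSO.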

Test [5] addresses human Retinoic Acid Receptor gamma (RARg), RARG (gene 5916) (UniProt P13631). As to the kind of experiment: ATG_RARg_TRANS: Attagene TRANS-FACTORIAL HepG2 Assay for human Retinoic Acid Receptor gamma (RARg) (AID 2283009). The essentials:
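TRANS format measured activity of exogenous NR-GAL4 fusion (RARg) in transfected HepG2 liver cells after 24 h dosing. Induced reporter RNA was detected by RT-PCR/capillary electrophoresis fluorescence, analysed in the positive direction against DMSO.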

Read-out in test [6]: E-selectin (Homo sapiens) (UniProt P16581)
In words: BSK_3C_Eselectin: BioMAP Diversity Plus: 3C Assay for Eselectin Biomarker Activity (AID 2283015; active = hit-call score of the fitted dose curve at least 0.9, where 1 is the maximum; inactive = score below 0.9;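 also: cell surface E-selectin protein quantified by ELISA 24 h after dosing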). To be noted: primary human endothelial cells (HUVEC); actives raise or lower the signal. The essentials:
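Primary human umbilical vein endothelial cells (3C system) were dosed with chemical and cell-surface E-selectin measured by ELISA 24 h later. Bidirectional curve fitting used DMSO as negative control and baseline.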

Read-out in test [7]: Interleukin-1 alpha (IL1a), IL1A (gene 3552)
As to the kind of experiment: BSK_BE3C_IL1a: BioMAP Diversity Plus: BE3C Assay for Interleukin-1 alpha (IL1a) Biomarker Activity (AID 2283016; active = hit-call score of the fitted dose curve at least 0.9, where 1 is the maximum; inactive = score below 0.9). As to conditions: primary human bronchial epithelial cells; actives raise or lower the signal. The essentials: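 Signal from IL-1a ELISA, taken 24 h after chemical dosing of human bronchial epithelial cells, is compared with DMSO as baseline using bidirectional curve fitting.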

Read-out in test [8]: Monocyte Chemoattractant Protein-1 (MCP1), CCL2 (gene 6347)
As to the kind of experiment: BSK_3C_MCP1: BioMAP Diversity Plus: 3C Assay for Monocyte Chemoattractant Protein-1 (MCP1) Biomarker Activity (AID 2283017; active = hit-call score of the fitted dose curve at least 0.9, where 1 is the maximum; inactive = score below 0.9). As to conditions: primary human endothelial cells (HUVEC); actives raise or lower the signal. The essentials:
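Primary human umbilical vein endothelial cells (3C system) were exposed to test chemical for 24 h, after which MCP-1 was quantified by ELISA. Activity was fitted bidirectionally against DMSO as negative control and baseline.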

Read-out in test [9]: Monocyte Chemoattractant Protein-1 (MCP1), CCL2 (gene 6347)
As to the kind of experiment: BSK_4H_MCP1: BioMAP Diversity Plus: 4H Assay for Monocyte Chemoattractant Protein-1 (MCP1) Biomarker Activity (AID 2283018; active = hit-call score of the fitted dose curve at least 0.9, where 1 is the maximum; inactive = score below 0.9). As to conditions: primary human endothelial cells (HUVEC); actives raise or lower the signal. The essentials: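 Endothelial cells from umbilical vein were treated with test chemical, then after 24 h MCP-1 levels were quantified by ELISA; endpoint values came from bidirectional fitting with DMSO as baseline of activity.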

Read-out in test [10]: Human Leukocyte Antigen - DR isotype (HLADR), HLA-DRA (gene 3122)
In words: BSK_3C_HLADR: BioMAP Diversity Plus: 3C Assay for Human Leukocyte Antigen - DR isotype (HLADR) Biomarker Activity (AID 2283019; active = hit-call score of the fitted dose curve at least 0.9, where 1 is the maximum; inactive = score below 0.9). As to conditions: primary human endothelial cells (HUVEC); actives raise or lower the signal. The essentials: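 Primary human umbilical vein endothelial cells (3C system) were dosed with compound and cell-surface HLA-DR was quantified by ELISA at 24 h. Activity was fitted bidirectionally against DMSO as negative control and baseline.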

For test [11], the target named is human Peroxisome Proliferator-activated Receptor alpha (PPARa), PPARA (gene 5465) (UniProt Q07869). As to the kind of experiment: ATG_PPARa_TRANS: Attagene TRANS-FACTORIAL HepG2 Assay for human Peroxisome Proliferator-activated Receptor alpha (PPARa) (AID 2283001).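 As to AC50: potency for gain of reporter signal over DMSO so agonist or activator.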 The essentials:
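Reporter transcripts quantified by RT-PCR plus capillary electrophoresis after 24 h treatment, fitted upward relative to DMSO. Cells: human HepG2 transiently carrying multiple GAL4-UAS reporter units driven by NR-Gal4 chimeras.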

The target in test [12] is human Peroxisome Proliferator-activated Receptor delta (PPARd), PPARD (gene 5467) (UniProt Q03181). In words: ATG_PPARd_TRANS: Attagene TRANS-FACTORIAL HepG2 Assay for human Peroxisome Proliferator-activated Receptor delta (PPARd) (AID 2283002). The essentials: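 Read-out is induced reporter mRNA, quantified by RT-PCR with fluorescent labelling and capillary electrophoresis after 24 h dosing. Cells are HepG2 transiently carrying multiple GAL4-UAS reporter units driven by exogenous NR-GAL4 chimeras; DMSO serves as baseline.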
Sequence of human Peroxisome Proliferator-activated Receptor delta (PPARd), PPARD (gene 5467) (Q03181 whole entry, looked up, the tested form may be a part): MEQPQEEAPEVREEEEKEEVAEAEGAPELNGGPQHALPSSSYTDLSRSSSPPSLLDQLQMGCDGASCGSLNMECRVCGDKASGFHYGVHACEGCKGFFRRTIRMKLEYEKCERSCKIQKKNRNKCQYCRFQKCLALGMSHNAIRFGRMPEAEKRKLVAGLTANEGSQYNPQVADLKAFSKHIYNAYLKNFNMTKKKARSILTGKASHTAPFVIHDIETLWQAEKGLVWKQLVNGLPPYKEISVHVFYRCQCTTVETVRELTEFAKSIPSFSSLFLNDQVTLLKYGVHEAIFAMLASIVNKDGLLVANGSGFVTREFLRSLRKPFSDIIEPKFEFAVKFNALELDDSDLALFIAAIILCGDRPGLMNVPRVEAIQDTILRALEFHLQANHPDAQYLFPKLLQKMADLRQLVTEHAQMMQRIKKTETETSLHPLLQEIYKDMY

The target in test [13] is human Retinoic Acid Receptor beta (RARb), RARB (gene 5915) (UniProt P10826). In words: ATG_RARb_TRANS: Attagene TRANS-FACTORIAL HepG2 Assay for human Retinoic Acid Receptor beta (AID 2283004). The essentials:
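HepG2 cells transiently transfected with multiplexed GAL4-UAS reporter units expressing chimeric NR–Gal4 fusions; 24 h compound exposure. Reporter mRNA quantified by RT-PCR, 6-FAM labelling, HpaI digestion and capillary electrophoresis; gain-of-signal fitted against DMSO baseline.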

For test [14], the target named is Retinoic acid receptor alpha (Homo sapiens) (UniProt P10276). As to the kind of experiment: ATG_RARa_TRANS: Attagene TRANS-FACTORIAL HepG2 Assay for human Retinoic Acid Receptor alpha (RARa) (AID 2283005). The essentials: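 Reporter transcripts, measured by RT-PCR with fluorescent labeling and capillary electrophoresis after 24 h dosing, reflect activity of an exogenous human RARa–GAL4 fusion in transiently transfected HepG2. Fitted for increase relative to DMSO.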
Sequence of Retinoic acid receptor alpha (Homo sapiens) (P10276 whole entry, looked up, the tested form may be a part): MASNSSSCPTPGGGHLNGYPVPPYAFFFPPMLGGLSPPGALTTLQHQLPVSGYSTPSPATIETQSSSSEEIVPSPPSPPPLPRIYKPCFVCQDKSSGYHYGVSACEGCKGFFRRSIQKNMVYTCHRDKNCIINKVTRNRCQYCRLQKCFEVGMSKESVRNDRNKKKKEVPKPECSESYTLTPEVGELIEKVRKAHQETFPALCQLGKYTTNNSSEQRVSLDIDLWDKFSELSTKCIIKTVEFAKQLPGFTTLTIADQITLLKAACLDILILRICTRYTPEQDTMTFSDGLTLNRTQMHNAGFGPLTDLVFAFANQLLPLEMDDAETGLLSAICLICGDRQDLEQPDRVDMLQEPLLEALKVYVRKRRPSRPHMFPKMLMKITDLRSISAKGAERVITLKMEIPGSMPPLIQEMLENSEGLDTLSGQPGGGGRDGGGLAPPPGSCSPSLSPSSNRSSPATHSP

Test [15] addresses Peroxisome proliferator-activated receptor gamma (Homo sapiens) (UniProt P37231). As to the kind of experiment: ATG_PPARg_TRANS: Attagene TRANS-FACTORIAL HepG2 Assay for human Peroxisome Proliferator-activated Receptor-gamma (PPARg) (AID 2283007). The essentials:
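HepG2 cells are transiently transfected with GAL4-UAS reporter units driven by chimeric NR-Gal4 fusions and dosed for 24 h. Reporter mRNA is quantified by RT-PCR, 6-FAM labelling, HpaI digestion and capillary electrophoresis. Induction is scored against DMSO.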

Test [16] concerns the target human RAR-related Orphan Receptor gamma (RORg), RORC (gene 6097) (UniProt P51449). As to the kind of experiment: ATG_RORg_TRANS: Attagene TRANS-FACTORIAL HepG2 Assay for human RAR-related Orphan Receptor gamma (RORg) (AID 2283011). The essentials: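 Readout: reporter transcript induction (RT-PCR, fluorescent primer extension, capillary electrophoresis) after 24 h compound exposure of transiently transfected HepG2 cells carrying a RORg-Gal4 chimera and GAL4-UAS reporters; DMSO served as baseline, with increasing signal fitted.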

For test [17], the target named is human Retinoid X Receptor beta (RXRb), RXRB (gene 6257) (UniProt P28702). As to the kind of experiment: ATG_RXRb_TRANS: Attagene TRANS-FACTORIAL HepG2 Assay for human Retinoid X Receptor beta (RXRb) (AID 2283013). The essentials: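 Chimeric receptor-Gal4 activity was assessed in transiently transfected human HepG2 cells after 24 h exposure. Transcripts from GAL4-UAS reporters were quantified by fluorescent RT-PCR and capillary electrophoresis, with DMSO as negative control and baseline.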
Sequence of human Retinoid X Receptor beta (RXRb), RXRB (gene 6257) (P28702 whole entry, looked up, the tested form may be a part): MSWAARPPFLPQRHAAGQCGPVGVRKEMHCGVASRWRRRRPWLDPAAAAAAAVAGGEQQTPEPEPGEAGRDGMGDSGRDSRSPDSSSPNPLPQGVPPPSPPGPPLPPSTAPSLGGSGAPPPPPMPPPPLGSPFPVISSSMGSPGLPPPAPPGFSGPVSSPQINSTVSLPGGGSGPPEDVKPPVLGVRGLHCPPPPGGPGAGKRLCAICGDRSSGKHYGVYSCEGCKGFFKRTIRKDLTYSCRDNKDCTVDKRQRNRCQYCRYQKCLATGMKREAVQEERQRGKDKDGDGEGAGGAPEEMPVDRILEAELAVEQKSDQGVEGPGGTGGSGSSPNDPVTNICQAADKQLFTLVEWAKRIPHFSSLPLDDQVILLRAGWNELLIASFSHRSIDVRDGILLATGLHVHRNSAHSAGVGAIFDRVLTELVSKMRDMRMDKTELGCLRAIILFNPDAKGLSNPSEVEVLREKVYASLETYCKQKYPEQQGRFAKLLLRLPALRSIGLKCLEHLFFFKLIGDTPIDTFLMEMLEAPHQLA

Test [18] has as its target human Thyroid Receptor alpha (THRa1), THRA (gene 7067) (UniProt P10827). In words: ATG_THRa1_TRANS: Attagene TRANS-FACTORIAL HepG2 Assay for human Thyroid Receptor alpha (THRa1) (AID 2283014). The essentials: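 HepG2 cells transiently transfected with multiplexed GAL4-UAS reporter units for exogenous chimeric THRa1-Gal4; reporter mRNA measured 24 h after dosing by RT-PCR, 6-FAM labelling, HpaI digestion and capillary electrophoresis. Gain-of-signal fitted versus DMSO baseline.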

Test [19] addresses Retinoic acid receptor RXR-alpha (Homo sapiens) (UniProt P19793). As to the kind of experiment: ATG_RXRa_TRANS: Attagene TRANS-FACTORIAL HepG2 Assay for human Retinoid X Receptor alpha (RXRa) (AID 2283012). The essentials: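 Measures exogenous chimeric NR-GAL4 activity in transfected HepG2 liver cells after 24 h of dosing. Induced reporter mRNA was detected by RT-PCR with capillary electrophoresis, and gain of signal was analysed against DMSO.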

The target in test [20] is human RAR-related Orphan Receptor beta (RORb), RORB (gene 6096) (UniProt Q92753). In words: ATG_RORb_TRANS: Attagene TRANS-FACTORIAL HepG2 Assay for human RAR-related Orphan Receptor beta (RORb) (AID 2283010). The essentials:
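Transfect HepG2 with multiple GAL4-UAS reporter transcription units; dose chemicals for 24 h; isolate RNA, reverse-transcribe and PCR-amplify reporter sequences; label, digest and resolve fragments by capillary electrophoresis; fit increases relative to DMSO.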

Results filed as inconclusive are left out. Activity calls are given as the source filed them. The calls were made as follows, unless noted: active = hit-call score of the fitted dose curve at least 0.9, where 1 is the maximum; inconclusive = response in the unintended direction; inactive = score below 0.9.

Sequence of human RAR-related Orphan Receptor gamma (RORg), RORC (gene 6097) (P51449 whole entry, looked up, the tested form may be a part): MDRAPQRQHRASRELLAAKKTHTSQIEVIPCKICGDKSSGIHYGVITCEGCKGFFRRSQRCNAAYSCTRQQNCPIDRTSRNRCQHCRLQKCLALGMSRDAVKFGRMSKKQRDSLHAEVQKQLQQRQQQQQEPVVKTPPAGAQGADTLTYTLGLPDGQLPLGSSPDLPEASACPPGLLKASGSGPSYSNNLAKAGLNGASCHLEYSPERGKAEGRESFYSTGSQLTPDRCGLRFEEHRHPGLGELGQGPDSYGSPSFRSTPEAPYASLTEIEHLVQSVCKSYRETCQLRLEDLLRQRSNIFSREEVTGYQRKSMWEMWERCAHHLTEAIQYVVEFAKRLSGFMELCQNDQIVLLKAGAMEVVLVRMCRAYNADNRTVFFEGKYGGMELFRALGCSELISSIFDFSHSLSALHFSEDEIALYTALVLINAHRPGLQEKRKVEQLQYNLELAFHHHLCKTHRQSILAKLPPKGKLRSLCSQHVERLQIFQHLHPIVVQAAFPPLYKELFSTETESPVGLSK
Sequence of Peroxisome proliferator-activated receptor gamma (Homo sapiens) (P37231 whole entry, looked up, the tested form may be a part): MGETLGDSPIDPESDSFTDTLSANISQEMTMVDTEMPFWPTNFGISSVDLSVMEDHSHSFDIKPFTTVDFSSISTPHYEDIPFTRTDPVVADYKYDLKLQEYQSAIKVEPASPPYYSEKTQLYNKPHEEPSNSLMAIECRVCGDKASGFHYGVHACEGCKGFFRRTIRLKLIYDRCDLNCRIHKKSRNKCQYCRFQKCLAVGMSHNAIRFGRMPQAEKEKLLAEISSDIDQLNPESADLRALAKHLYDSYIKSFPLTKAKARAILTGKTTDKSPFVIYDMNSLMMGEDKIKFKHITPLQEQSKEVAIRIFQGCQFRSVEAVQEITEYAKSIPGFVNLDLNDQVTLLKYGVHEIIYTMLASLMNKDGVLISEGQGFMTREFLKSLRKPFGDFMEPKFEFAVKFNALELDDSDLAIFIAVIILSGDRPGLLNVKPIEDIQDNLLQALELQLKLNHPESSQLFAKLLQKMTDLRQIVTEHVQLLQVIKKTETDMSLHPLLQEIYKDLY
Sequence of human Retinoic Acid Receptor beta (RARb), RARB (gene 5915) (P10826 whole entry, looked up, the tested form may be a part): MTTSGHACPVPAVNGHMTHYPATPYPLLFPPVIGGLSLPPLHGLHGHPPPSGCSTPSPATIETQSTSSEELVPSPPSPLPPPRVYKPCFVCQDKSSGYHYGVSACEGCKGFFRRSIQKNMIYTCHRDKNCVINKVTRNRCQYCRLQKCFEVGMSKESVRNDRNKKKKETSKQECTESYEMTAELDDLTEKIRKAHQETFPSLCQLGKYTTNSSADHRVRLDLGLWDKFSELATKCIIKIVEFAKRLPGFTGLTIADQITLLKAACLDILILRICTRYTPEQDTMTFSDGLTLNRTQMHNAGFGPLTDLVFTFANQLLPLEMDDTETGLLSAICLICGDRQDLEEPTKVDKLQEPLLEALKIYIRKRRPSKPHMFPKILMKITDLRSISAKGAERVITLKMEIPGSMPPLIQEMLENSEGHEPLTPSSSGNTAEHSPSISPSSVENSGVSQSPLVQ
Sequence of human Thyroid Receptor alpha (THRa1), THRA (gene 7067) (P10827 whole entry, looked up, the tested form may be a part): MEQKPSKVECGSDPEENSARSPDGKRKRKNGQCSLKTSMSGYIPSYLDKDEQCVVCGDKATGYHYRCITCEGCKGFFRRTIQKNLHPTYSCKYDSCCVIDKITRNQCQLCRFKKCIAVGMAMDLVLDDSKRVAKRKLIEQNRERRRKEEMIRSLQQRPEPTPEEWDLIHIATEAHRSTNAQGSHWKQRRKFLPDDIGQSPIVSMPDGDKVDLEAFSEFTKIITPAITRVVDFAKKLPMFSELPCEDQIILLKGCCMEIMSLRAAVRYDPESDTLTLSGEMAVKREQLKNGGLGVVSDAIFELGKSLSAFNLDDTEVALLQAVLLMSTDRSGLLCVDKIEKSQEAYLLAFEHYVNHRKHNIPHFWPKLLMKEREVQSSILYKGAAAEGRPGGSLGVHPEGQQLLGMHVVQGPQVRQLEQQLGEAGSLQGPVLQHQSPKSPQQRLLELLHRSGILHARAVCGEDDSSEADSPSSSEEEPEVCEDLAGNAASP
Sequence of human RAR-related Orphan Receptor beta (RORb), RORB (gene 6096) (Q92753 whole entry, looked up, the tested form may be a part): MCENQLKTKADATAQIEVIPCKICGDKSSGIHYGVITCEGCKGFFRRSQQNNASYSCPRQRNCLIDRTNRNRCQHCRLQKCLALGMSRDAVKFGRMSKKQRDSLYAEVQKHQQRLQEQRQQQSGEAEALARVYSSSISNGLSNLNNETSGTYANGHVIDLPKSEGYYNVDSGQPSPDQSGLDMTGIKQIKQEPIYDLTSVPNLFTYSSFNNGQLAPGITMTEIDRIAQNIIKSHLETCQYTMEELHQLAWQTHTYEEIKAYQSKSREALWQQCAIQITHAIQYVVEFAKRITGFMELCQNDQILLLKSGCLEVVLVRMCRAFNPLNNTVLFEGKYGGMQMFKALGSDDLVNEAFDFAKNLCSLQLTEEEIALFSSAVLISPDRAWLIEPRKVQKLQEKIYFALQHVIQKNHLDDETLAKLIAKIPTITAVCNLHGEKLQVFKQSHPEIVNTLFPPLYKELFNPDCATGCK
Sequence of human Peroxisome Proliferator-activated Receptor alpha (PPARa), PPARA (gene 5465) (Q07869 whole entry, looked up, the tested form may be a part): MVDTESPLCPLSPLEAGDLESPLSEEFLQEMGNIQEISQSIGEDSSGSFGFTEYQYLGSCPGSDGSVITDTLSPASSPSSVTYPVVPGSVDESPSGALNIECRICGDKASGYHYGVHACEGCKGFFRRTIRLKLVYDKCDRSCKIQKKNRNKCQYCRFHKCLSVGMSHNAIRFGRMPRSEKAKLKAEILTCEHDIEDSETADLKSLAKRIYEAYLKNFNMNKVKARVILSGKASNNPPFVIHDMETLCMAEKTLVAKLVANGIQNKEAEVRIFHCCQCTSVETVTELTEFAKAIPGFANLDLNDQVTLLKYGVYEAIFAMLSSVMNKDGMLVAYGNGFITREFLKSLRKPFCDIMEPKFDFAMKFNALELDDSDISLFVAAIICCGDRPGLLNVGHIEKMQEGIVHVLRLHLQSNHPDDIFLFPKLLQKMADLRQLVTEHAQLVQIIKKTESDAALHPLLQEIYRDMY
Sequence of Retinoic acid receptor RXR-alpha (Homo sapiens) (P19793 whole entry, looked up, the tested form may be a part): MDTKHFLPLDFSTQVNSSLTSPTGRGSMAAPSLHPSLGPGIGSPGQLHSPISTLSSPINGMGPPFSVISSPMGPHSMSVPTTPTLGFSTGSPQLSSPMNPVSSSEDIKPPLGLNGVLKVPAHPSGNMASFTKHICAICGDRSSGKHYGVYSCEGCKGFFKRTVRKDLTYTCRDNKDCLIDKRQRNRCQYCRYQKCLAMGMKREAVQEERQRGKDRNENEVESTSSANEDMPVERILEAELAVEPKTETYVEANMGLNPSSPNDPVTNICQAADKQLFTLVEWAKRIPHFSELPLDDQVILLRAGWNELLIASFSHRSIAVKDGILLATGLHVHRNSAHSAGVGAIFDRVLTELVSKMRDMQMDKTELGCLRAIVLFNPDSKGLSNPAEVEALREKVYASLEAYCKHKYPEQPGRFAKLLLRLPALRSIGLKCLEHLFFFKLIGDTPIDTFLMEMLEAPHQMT

For the compound `C1CNCCN1`, the result in test [1], in test [2], in test [3], in test [4], in [5] and in [6] was inactive. Besides, the result in [7], in test [8], in [9] and in [10] was inactive.
Take `CC1=NN(c2ccc(S(=O)(=O)O)cc2)C(=O)C1N=Nc1ccccc1` (stereo unspecified): the result in test [11], in test [12], in test [13], in test [14], in test [15] and in test [4] was inactive. Further, the compound was called inactive in test [5], in test [16], in test [17] and in [18].
In general, AC50 refers to the concentration at which the activity in the assay is half-maximal. With `CC(C)COC(=O)CC(C(=O)OCC(C)C)S(=O)(=O)O` (stereo unspecified), the result in [11], in test [12], in [13], in test [14] and in [17] was inactive. Further, the AC50 in test [15] was 66.8 µM (active); in [4], 36.2 µM (active).
For the compound `CO[Si](CCCS)(OC)OC`, the compound was called inactive in test [11], in test [12], in [15], in test [4], in test [19] and in test [17]. Besides, the compound was called inactive in test [18].
Turning to `CCC(C)c1ccccc1` (stereo unspecified), the compound was called inactive in test [11], in [12], in test [15], in test [4], in test [5] and in test [20]. Besides, the compound was called inactive in test [17] and in [18].
Consider `CN(C)c1ccc2nc3ccc(=[N+](C)C)cc-3sc2c1`, for which the call in test [11], in test [13], in test [14], in test [5], in [20] and in test [16] was inactive. Further, the call in test [19] and in test [18] was inactive. Further, the AC50 in test [15] was 12.1 µM (active); in test [4] it was 10.3 µM (active).
`Cc1ccc(C)c(OCCCC(C)(C)C(=O)O)c1`: the AC50 in [11] was 37.4 µM (active); in test [4], 20.7 µM (active). The compound was called inactive in test [12], in [13], in test [5], in test [20], in test [16] and in [19]. For the same compound, in [17], the call was inactive.
For `Clc1cccnc1`, the result in test [11], in test [12], in [13], in test [14], in [5] and in test [16] was inactive. Also, the compound was called inactive in test [19] and in [18].
With `O=C(OCCc1ccccc1)c1ccccc1`, the compound was classed as inactive in test [11], in [12], in test [13], in test [5] and in [17].
For `CCCCOC(=O)CCC(C)=O`, the call in test [11], in test [12], in [15], in test [4], in [19] and in test [17] was inactive. Moreover, the call in test [18] was inactive.
